The full ranking holds about 39,000 sequences; the median of “fluorescence intensity (a.u.)” is about 4,300, and the highest 2% start at about 39,000. What follows is part of a selection rich in the highest values, with near analogues and random picks from the rest.
The sequences below were run against T1, OsSMF1 (Oryza sativa, UniProt Q6ZLB0 1-436) (assay: protein-binding microarray (RPBM); PBS, 2% BSA, 51.3 ng/ul salmon testes DNA, 50 uM zinc acetate, 200 nM TF, 25 C, 1 h; high values mean tight binding). Conditions: protein: recombinant; tags: N-terminal polyhistidine and DsRed monomer fusion (pET32a); chain copies: 2; label: CyDye5-dUTP incorporated in the synthesized complementary strand; 3' TTTTT single-stranded linker to array surface; dsDNA, one strand shown.
T1 sequence: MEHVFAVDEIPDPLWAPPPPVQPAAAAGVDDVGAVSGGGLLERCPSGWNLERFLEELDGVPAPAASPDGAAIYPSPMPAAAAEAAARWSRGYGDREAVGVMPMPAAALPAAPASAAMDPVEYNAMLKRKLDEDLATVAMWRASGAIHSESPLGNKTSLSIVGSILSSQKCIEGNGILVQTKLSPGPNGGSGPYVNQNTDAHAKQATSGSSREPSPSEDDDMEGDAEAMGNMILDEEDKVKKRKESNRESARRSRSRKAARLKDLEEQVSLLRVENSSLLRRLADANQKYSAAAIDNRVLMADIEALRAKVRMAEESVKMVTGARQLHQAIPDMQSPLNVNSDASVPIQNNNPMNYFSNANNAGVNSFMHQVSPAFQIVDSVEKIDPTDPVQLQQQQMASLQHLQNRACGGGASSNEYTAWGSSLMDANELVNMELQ
Summary of the method: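 Transcription factors were made in E. coli BL21-CodonPlus as N-terminal fusions to a polyhistidine tag and DsRed, then purified on Ni–NTA. After primer extension with Cy5-dUTP and blocking with 2% BSA, a custom Agilent array was exposed for 1 h at 25 °C to 200 nM protein in PBS, 2% BSA, salmon testes DNA and 50 µM zinc acetate. Washed arrays were scanned on an Axon 4000B, and the binding signal is per-feature fluorescence intensity in arbitrary units.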

First: GCGAGCTCCTGGAGGCGGCGAGGGCGCCGGAGTTCGCGGGCGGAGTCACCTAGTGCAG
Second: GAGATGGGAGGAGAGCTAGCTAGCCGCCGAGGCTGAGCTCCGGAGTCACCTAGTGCAG
The binding signal of the first is lower: 37200 fluorescence intensity (a.u.) for the first, 40600 fluorescence intensity (a.u.) for the second.

Compared with “CCGAGTGACGATGCAGCTGAGTCGGAGCGCAGCACGACTTCGGAGTCACCTAGTGCAG”, “GAGCAGGAGGAGCTGAGCGACTCCGAGTCGGGCGCCGAGTCGGAGTCACCTAGTGCAG” is higher in binding signal: 4290 fluorescence intensity (a.u.) for the first, 40100 fluorescence intensity (a.u.) for the second.

Compared with “GAGGGGCGCGGGCGCCGAGCTCCATCTGGCGAGCAGGGTACGGAGTCACCTAGTGCAG”, “CACCGCTACCTACGTTGTCGCCACCCACGTCAATAATCCTCGGAGTCACCTAGTGCAG” is lower in binding signal: 42200 fluorescence intensity (a.u.) for the first, 6310 fluorescence intensity (a.u.) for the second.

Compared with “ATTCTTTTACCGCGTTGATGAATCGGATTCGTTCCGGTTTCGGAGTCACCTAGTGCAG”, “GAGTCGTTATCTGCATTGATGTGTCTCCTGACTCCTGAGACGGAGTCACCTAGTGCAG” is higher in binding signal: 3360 fluorescence intensity (a.u.) for the first, 3840 fluorescence intensity (a.u.) for the second.

Going from “CAACCTCCGATTTCCAAATCCAGTTGTCTTCTTCTTCCCCCGGAGTCACCTAGTGCAG” to “ACAATACTACTATTTTATCATGACGATGACTGGAACTCCACGGAGTCACCTAGTGCAG”, the binding signal falls from 7150 fluorescence intensity (a.u.) to 4440 fluorescence intensity (a.u.).

First: CGCTGGTGAAGTGGTGATGCGCCTAATCGTTTTCTTCGCGCGGAGTCACCTAGTGCAG
Second: CTTGCATTCCTTTTCTTCTCCTGAACTATATAAACACACTCGGAGTCACCTAGTGCAG
The binding signal of the first is lower: 3260 fluorescence intensity (a.u.) for the first, 3290 fluorescence intensity (a.u.) for the second.

Compared with “AAATTTAAGAATTTTCGGATGCACTTAAAGAAGGACAAGTCGGAGTCACCTAGTGCAG”, “CCGCCTGACACGTGTAAGAGCAAGTTTAATAGTATAGCCCCGGAGTCACCTAGTGCAG” is higher in binding signal: 11000 fluorescence intensity (a.u.) for the first, 13800 fluorescence intensity (a.u.) for the second.

First: ATTGAATATAATTGGATATAAACAGTTTAAAACTATACTCCGGAGTCACCTAGTGCAG
Second: ATTATTAAAATATATAAATATTGAATTTAATAAAATAATTCGGAGTCACCTAGTGCAG
The binding signal of the first is lower: 5510 fluorescence intensity (a.u.) for the first, 26400 fluorescence intensity (a.u.) for the second.

Going from “GAGAGAGAGAGGAGATAATAAAATACTCGATATTGAATTGCGGAGTCACCTAGTGCAG” to “GGTTGAGTGACGCGCTATTTCTGGTATTGCGTATGAAGGGCGGAGTCACCTAGTGCAG”, the binding signal falls from 42500 fluorescence intensity (a.u.) to 3520 fluorescence intensity (a.u.).

First: TGTCCATGGTTTGTTGCTGCTGCGGTGGCACCAGTGCTGCCGGAGTCACCTAGTGCAG
Second: GTAGACGAAGACCTGGCAAGTCCTTGGGCTTAAATCTCACCGGAGTCACCTAGTGCAG
The binding signal of the first is lower: 7940 fluorescence intensity (a.u.) for the first, 17800 fluorescence intensity (a.u.) for the second.

First: GACTGTACACATGAAGGAACATATGTGCTGAAATACTGTACGGAGTCACCTAGTGCAG
Second: TATGAACACATATGTAGCATACGCTTAAATAGACGAAGACCGGAGTCACCTAGTGCAG
The binding signal of the first is lower: 26100 fluorescence intensity (a.u.) for the first, 40500 fluorescence intensity (a.u.) for the second.

First: GCTATATATTTGTTGATCAGCTAGGCTGTCAGCAGTTTAGCGGAGTCACCTAGTGCAG
Second: ATACACACATATCCGCGCCATTATAAATTTGACAGCATTTCGGAGTCACCTAGTGCAG
The binding signal of the first is higher: 3650 fluorescence intensity (a.u.) for the first, 3440 fluorescence intensity (a.u.) for the second.

Compared with “CAACATTAGCAATTAAAATTGCGGGTTATTTGTAAAAGTCCGGAGTCACCTAGTGCAG”, “CATATATGGACAGGCAACGGCATGTCGTGTTCGTACAAATCGGAGTCACCTAGTGCAG” is lower in binding signal: 32000 fluorescence intensity (a.u.) for the first, 3190 fluorescence intensity (a.u.) for the second.

Compared with “CCGCGTCCGTACTCTCTAGCCTGCGGGTAAGCAACGAACTCGGAGTCACCTAGTGCAG”, “CACCACACGAAGCAGCCACGAACGCAACGCGGGTGCGTCGCGGAGTCACCTAGTGCAG” is lower in binding signal: 45200 fluorescence intensity (a.u.) for the first, 3140 fluorescence intensity (a.u.) for the second.

Going from “GCGGTAGCCAAGCCTGCCACGTCAGCTCTCGCGCAACGTCCGGAGTCACCTAGTGCAG” to “CCCACCCCGCGTGCAGCTTAGGCGAACCCTCCTCCCTCCGCGGAGTCACCTAGTGCAG”, the binding signal falls from 34600 fluorescence intensity (a.u.) to 3660 fluorescence intensity (a.u.).

Going from “CCAAAATCAGATATCTTAGGATTCATATCGATGTCCAACACGGAGTCACCTAGTGCAG” to “CATATCCTCAAGTAGAATTCAAATCCAGTCACATTGCCACCGGAGTCACCTAGTGCAG”, the binding signal falls from 19200 fluorescence intensity (a.u.) to 4130 fluorescence intensity (a.u.).

Going from “CAGGTGGTGGTGGCCATTAGTTAGTGGCAAATGTGGAAGGCGGAGTCACCTAGTGCAG” to “GTTCAGAATGTGGTGGCGACGTAAGGTGATTTGGAAGGCGCGGAGTCACCTAGTGCAG”, the binding signal rises from 3220 fluorescence intensity (a.u.) to 43500 fluorescence intensity (a.u.).

Going from “AGGAATGCATTTGTGGTGGGTGCAGGTGCGCGGGTGGCGACGGAGTCACCTAGTGCAG” to “CTAGAGGAAGTGGGGAAGCCGACGACCCCACGTCTCGCCACGGAGTCACCTAGTGCAG”, the binding signal rises from 3340 fluorescence intensity (a.u.) to 3940 fluorescence intensity (a.u.).

Compared with “GACTAACAAAATCGTTGAAACTTGCGAAGTTTCTTTTGATCGGAGTCACCTAGTGCAG”, “TACTTTCAACTCTAACTTGAAAACTTTCAACTTTGACTTGCGGAGTCACCTAGTGCAG” is lower in binding signal: 64700 fluorescence intensity (a.u.) for the first, 3860 fluorescence intensity (a.u.) for the second.

First: TAAAATAGTTTTAAAACTTTAAGTTGAAAGTAAATACTTTCGGAGTCACCTAGTGCAG
Second: CCACCCACGGAGCCAGCTCACTACCACCGTTTGTCGCCTCCGGAGTCACCTAGTGCAG
The binding signal of the first is higher: 27900 fluorescence intensity (a.u.) for the first, 4360 fluorescence intensity (a.u.) for the second.

First: GTACTACTCCCTCCGTTTCTCCCTCCGTTTCAAAATGTTTCGGAGTCACCTAGTGCAG
Second: TTCTTCCTCCGTCAGTTCATCATCTCTCTGTGTGTGTTTTCGGAGTCACCTAGTGCAG
The binding signal of the first is lower: 3220 fluorescence intensity (a.u.) for the first, 3570 fluorescence intensity (a.u.) for the second.

For “ACATGTGTTCACGCGTGTGTATCTTCTACTCCCTCCGTTTCGGAGTCACCTAGTGCAG”, the binding signal was 43200 fluorescence intensity (a.u.).

Reference: publication PMC7819943, “Rice protein-binding microarrays: a tool to detect cis-acting elements near promoter regions in rice”
